Inconclusive results are not listed. A call without a number means that no potency is given here. Activity calls are given as the source filed them. The call rests on the fitted dose curve; in most records, active means well fitted curve in the direction sought with a large enough effect; inconclusive means small, poorly fitted or top-dose-only effect, or another doubt; inactive means no such curve, though single readings can be large; an effect the other way counts as inactive or inconclusive.

For assay [1], the target named is Calcium and integrin-binding protein 1 (Homo sapiens) (UniProt Q99828). Kind of assay: Validation qHTS for Identification of Calcium Integrin Binding protein 1 (CIB1) Competitor (AID 1508618). The method, boiled down: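 CIB1-GST (1 uM final) incubated 15 min at room temperature with compounds (up to 114 uM), then FITC-labelled alphaIIb peptide (100 nM) added. FP read (Ex 480/Em 540) after 15 min, pH 7.4 buffer containing 5 mM CaCl2.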

A further assay concerns the target Papain (Carica papaya) (UniProt P00784). The experiment in a line: Primary qHTS assay for inhibitors of the protease papain (AID 1645873).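 Further: papain turnover of Z-FR-AMC read as the AMC fluorescence gain over 10 min; series mostly up to about 50 µM.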

Sequence of Papain (Carica papaya) (P00784 whole entry, looked up): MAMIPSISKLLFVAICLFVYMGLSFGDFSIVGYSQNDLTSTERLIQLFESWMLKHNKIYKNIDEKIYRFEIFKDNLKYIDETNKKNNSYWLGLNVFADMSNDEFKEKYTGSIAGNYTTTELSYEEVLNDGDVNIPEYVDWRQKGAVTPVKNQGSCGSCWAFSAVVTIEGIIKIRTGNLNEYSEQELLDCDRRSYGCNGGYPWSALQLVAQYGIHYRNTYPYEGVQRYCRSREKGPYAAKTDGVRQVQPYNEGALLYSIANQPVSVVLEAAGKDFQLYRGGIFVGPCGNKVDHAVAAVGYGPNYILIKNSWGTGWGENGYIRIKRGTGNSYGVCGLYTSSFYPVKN
Sequence of Calcium and integrin-binding protein 1 (Homo sapiens) (Q99828 whole entry, looked up): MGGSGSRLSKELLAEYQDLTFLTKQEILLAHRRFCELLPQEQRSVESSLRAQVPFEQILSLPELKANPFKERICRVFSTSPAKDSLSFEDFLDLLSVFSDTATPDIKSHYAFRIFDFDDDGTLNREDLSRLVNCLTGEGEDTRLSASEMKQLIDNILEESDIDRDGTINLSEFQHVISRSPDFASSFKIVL

As to `Nc1ccn([C@H]2O[C@H](CO)[C@@H](O)C2(F)F)c(=O)n1`, the outcome in assay [1] was inactive. The Potency result with Papain (Carica papaya) is “inactive”.

With `CC[C@H]1OC(=O)[C@H](C)[C@@H](O[C@H]2C[C@@](C)(OC)[C@@H](O)[C@H](C)O2)[C@H](C)[C@@H](O[C@@H]2O[C@H](C)C[C@H](NC)[C@H]2O)[C@](C)(O)C[C@@H](C)CN(C)[C@H](C)[C@@H](O)[C@]1(C)O`, in assay [1], the outcome was inactive. Further, in the assay with Papain (Carica papaya), the Potency entry was “inactive”.

In the case of `COCCOc1cc2nc[nH]c(=O)c2cc1OCCOC`, in assay [1], the outcome was inactive. Moreover, the Potency entry with Papain (Carica papaya) is “inactive”.

As to `CC(C)NC[C@H](O)COc1cccc2[nH]ccc12`, in assay [1], the result was inactive. Moreover, the Potency result in the assay with Papain (Carica papaya) was “inactive”.

For the compound `COC1=C(OC)C(=O)c2ccccc2C1=O`, in assay [1], the result was inactive. For the same compound, the Potency entry with Papain (Carica papaya) was “inactive”.

For the compound `COc1cc(OC)cc(-c2cc3cnc(N)nc3nc2NC(=O)NC(C)(C)C)c1`, the outcome in assay [1] was inactive. In addition, in the assay with Papain (Carica papaya), the Potency entry is “inactive”.

On to `C=CC(N)CCC(=O)O` (stereo not given), for which the outcome in assay [1] was inactive. Besides, the Potency entry in the assay with Papain (Carica papaya) is “inactive”.

`Nc1nc2ccc(Cl)cc2n2c(-c3ccccc3)nnc12`: the result in assay [1] was inactive. In the assay with Papain (Carica papaya), the Potency result is “inactive”.

For `O=c1cc(-c2ccccc2)oc2c(O)c(O)ccc12`, the result in assay [1] was inactive. In addition, the Potency result with Papain (Carica papaya) is “inactive”.

In the case of `S=c1[nH]c(-c2ccccc2)cn1-c1ccccc1`, the outcome in assay [1] was inactive. The Potency result with Papain (Carica papaya) is “inactive”.
